In the library only some 19% were active in any assay of this set; here they are far more common.
IL1B secr inh: qHTS for Inhibitors of Inflammasome Signaling: IL-1-beta AlphaLISA Primary Screen. THP-1 LPS/ATP IL-1B secretion, AlphaLISA, 16 h; active compounds read low. activity change, % at 57.5 µM. 360,000 compounds, 4.7% hits; in the data active means activity change below about -50%; inconclusive means mostly about -30% to -49%; further: on the % scale 0 is the no-effect control and ±100 the full control effect
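THP-1 cells pretreated 1 hr with compounds (up to 57.5 uM final), then stimulated with LPS (250 ng/mL final) plus ATP (1.25 mM final); secreted IL-1B measured by AlphaLISA after 16 hr, decreased signal indicating inhibition.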
BCR signal inh: qHTS Assay to Find Inhibitors of Chronic Active B-Cell Receptor Signaling; ABC-DLBCL IkBa-CBG/CBR reporter, luminescence ratio, 4 h; Potency, µM (highest dose often 46.1 µM), for inactives: top-dose activity change, negative = inhibition, usual class: inhibitors; 340,000 compounds, 0.05% hits; active means well fitted inhibition curve with a large enough effect in the signal ratio, with a control signal flat, not every such curve was filed as active; inconclusive means small, poorly fitted or top-dose-only effect, or effect the other way, or a change in a side signal; the % refers to the signal ratio;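 further: potency means the concentration at half of the fitted maximal effect; plate controls were basal doxycycline-induced cells for no effect and cells given 10 µM MG132 for full effect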
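TMD8 human ABC-DLBCL cells with doxycycline-inducible IκBα–green luciferase fusion and unfused red luciferase, in 0.5% FBS medium; compounds up to 46 uM, 4 h at 37C. Green/red luminescence ratio, filter-overlap corrected, fitted to concentration-response curves.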
DT40 TDP1 CPT: qHTS for Inhibitors of human tyrosyl-DNA phosphodiesterase 1 (TDP1): qHTS in cells in presence of CPT | chicken DT40 Tdp1-/-;hTDP1 cells + 20 nM CPT, ATP luminescence, 48 h | Potency, µM (highest dose often 46.2 µM), without a hit: at the highest dose activity change, negative = growth inhibition, hits mostly inhibitors | 420,000 compounds, 12% hits | AID 686979, 2013; further: potency means the concentration at half of the fitted maximal effect; on the % scale 0 is the no-effect control and ±100 the full control effect; nearly all actives have a fitted effect of over 55% in size
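Cell growth measured by CellTiter-Glo luminescence after a minimum 48 h, 37 C compound exposure with 20 nM CPT in Tdp1-knockout DT40 cells stably expressing hTDP1, seeded 400/well; qHTS titration format.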
MCF10A rerep: A quantitative high throughput screen for small molecules that induce DNA re-replication in MCF 10a normal breast cells. Potency, µM (series often up to 46.1 µM), for inactives: at the top dose activity, positive = re-replication, actives largely listed as activators. AID 624296, 2012. MCF 10A DNA re-replication, Hoechst nuclear intensity, 48 h. 350,000 compounds, 2.9% hits; further: potency means the concentration at half of the fitted maximal effect; % of control where 0% means no effect; nearly all actives have a fitted effect of over 50% in size
DT40 TDP1 no CPT: qHTS for Inhibitors of human tyrosyl-DNA phosphodiesterase 1 (TDP1): qHTS in cells in absence of CPT | Potency, µM (series often up to 46.2 µM), for the others: at the top dose activity change, negative = growth inhibition, hits mostly inhibitors | AID 686978, 2013 | 420,000 compounds, 15% hits | DT40 Tdp1-/- hTDP1 cells, no CPT, ATP luminescence, 48 h; further: potency means the concentration at half of the fitted maximal effect; on the % scale 0 is the no-effect control and ±100 the full control effect; nearly all actives have a fitted effect of over 55% in size
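Stably hTDP1-transfected Tdp1-null chicken DT40 cells were treated with library compounds minus camptothecin and grown for at least 48 hr at 37 °C, after which cellular ATP was quantified by luminescence.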
SW480 rerep: A quantitative high throughput screen for small molecules that induce DNA re-replication in SW480 colon adenocarcinoma cells | SW480 DNA re-replication, Hoechst DNA content imaging, 48 h | Potency, µM (series often up to 46.1 µM), for inactives: at the top dose re-replication activation, hits mostly activators | 340,000 compounds, 1.8% hits | AID 624297, 2012; further: potency means the concentration at half of the fitted maximal effect; % of control where 0% means no effect; nearly all actives have a fitted effect of over 55% in size
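250 cells/well; 23 nL cpd via pin tool; 48 hr, 37 C, 5% CO2; Hoechst 40 min; imager read of total nuclear intensity, ex 405/em 500-530 nm.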
* marks the source's active call; other numbers are inactive results; [ ] = remark or other dose. Unless noted, the call rests on the fitted dose curve; in most records, active means well fitted curve in the direction sought with a large enough effect; inconclusive means small, poorly fitted or top-dose-only effect, or another doubt; inactive means no such curve, though single readings can be large; an effect the other way counts as inactive or inconclusive.

`Cc1ccccc1CN1[C@@H](CC2CCCCC2)COCCS1(=O)=O` gave IL1B secr inh -3.5, BCR signal inh 11.2%, DT40 TDP1 CPT inconclusive, MCF10A rerep inconclusive, DT40 TDP1 no CPT 12.6µM* and SW480 rerep 2.5%.
`CCCS(=O)(=O)NC(=O)C1(C)CCN(C(=O)c2ccc(C(F)(F)F)nc2C)C1` (configuration not stated) gave IL1B secr inh 0.0, DT40 TDP1 CPT -5.4% and DT40 TDP1 no CPT 3.8%.
For COc1ccccc1Oc1ccc(NC(=O)c2ccccc2)cc1 the results were IL1B secr inh -8.4, BCR signal inh inconclusive, DT40 TDP1 CPT -0.8%, MCF10A rerep -0.7%, DT40 TDP1 no CPT -22.2% and SW480 rerep 1.7%.
Screening CN(Cc1cccnc1)Cc1cn(C)nc1-c1ccc(Oc2ccccc2)cc1 returned IL1B secr inh -0.3, BCR signal inh inconclusive, DT40 TDP1 CPT inconclusive, MCF10A rerep -19.3%, DT40 TDP1 no CPT 18.4µM* and SW480 rerep 7.6%[1.84 µM].
Screening O=C(COc1ccc(F)cc1Cl)Nc1cc(S(=O)(=O)N2CCOCC2)ccc1N1CCCCC1 returned IL1B secr inh -51.4*, BCR signal inh 5.4%, DT40 TDP1 CPT inconclusive, MCF10A rerep inconclusive, DT40 TDP1 no CPT inconclusive and SW480 rerep 26.4%.
`COc1ccc2c(c1OC)C(=O)N1c3ccccc3C(=O)N(Cc3ccco3)C21` (configuration not stated) gave DT40 TDP1 CPT 10µM* and DT40 TDP1 no CPT 20µM*.
Screening CCN(CC)CC#CCC(OC)(c1ccccc1)c1ccccc1 returned IL1B secr inh 11.8, BCR signal inh 0.2%, DT40 TDP1 CPT 20.8%, MCF10A rerep -1.7%, DT40 TDP1 no CPT -13.5% and SW480 rerep 1.7%.
Screening CCn1c(SCC(=O)Nc2nc3ccc(OC)cc3s2)nc2c1c(=O)n(C)c(=O)n2C returned IL1B secr inh inconclusive, BCR signal inh -5.5%, DT40 TDP1 CPT 18.4µM*, MCF10A rerep 1.4%, DT40 TDP1 no CPT inconclusive and SW480 rerep 2.2%.
COc1ccc(Cl)cc1NC(=O)c1noc2c1CCc1ccccc1-2 was read as DT40 TDP1 CPT -13.0% and DT40 TDP1 no CPT -5.5%.
Screening COc1cc(OC)nc(Oc2cc(/C=N/O)ccc2OC)n1 returned IL1B secr inh 0.0, BCR signal inh -10.8%, DT40 TDP1 CPT inconclusive, MCF10A rerep inconclusive, DT40 TDP1 no CPT inconclusive and SW480 rerep 11.6µM*.
Screening CCc1ccc(Nc2n[n+](-c3ccccc3)c(-c3ccc(N(CC)CC)cc3)s2)cc1 returned IL1B secr inh -3.6, BCR signal inh -10.1%, DT40 TDP1 CPT 6.51µM*, MCF10A rerep inconclusive, DT40 TDP1 no CPT 9.2µM* and SW480 rerep 4.5%.
`COc1ccc(NC(=O)c2cc(C)nc3c2c(C)nn3-c2ccc(C)cc2)cc1OC` gave DT40 TDP1 CPT inconclusive and DT40 TDP1 no CPT 14.6µM*.
Screening O=C(c1cnccn1)N1CCC2(CC1)CCN(c1ncccn1)CC2 returned DT40 TDP1 CPT -5.9% and DT40 TDP1 no CPT -9.1%.
`Cc1cc(C(C)(C)C)cc(C)c1Cn1c2[n+](c3ccc(C(F)(F)F)cc31)CCCCC2` gave IL1B secr inh -107.9*, BCR signal inh inconclusive, DT40 TDP1 CPT 2.06µM*, MCF10A rerep inconclusive, DT40 TDP1 no CPT 1.84µM* and SW480 rerep -9.9%.
`COc1ccc(C(O)(CCN2CCOCC2)c2ccccc2)cc1` (configuration not stated) gave IL1B secr inh -4.5, BCR signal inh -1.8%, DT40 TDP1 CPT 3.5%, MCF10A rerep 1.2%, DT40 TDP1 no CPT -12.7% and SW480 rerep 24.0%.
`Cc1ccc2c(c1)cc(CN(Cc1ccco1)S(=O)(=O)c1ccccc1)c1nnnn12` gave IL1B secr inh 31.2, BCR signal inh 1.0%, DT40 TDP1 CPT 13µM*, MCF10A rerep 0.5%, DT40 TDP1 no CPT 20.6µM* and SW480 rerep 9.5%.
O=C(Nc1ccc(N2CCN(C(=O)c3ccccc3)CC2)c(Cl)c1)c1ccc(Br)o1 was read as IL1B secr inh -100.7*, BCR signal inh inconclusive, DT40 TDP1 CPT 23.1µM*, MCF10A rerep inconclusive, DT40 TDP1 no CPT 20.6µM* and SW480 rerep 14.4%.
Cc1c(C)c2cc(Cl)c(OCC(=O)N3CCN(c4ccc(F)cc4)CC3)cc2oc1=O was read as IL1B secr inh 44.1, BCR signal inh -0.2%, DT40 TDP1 CPT -12.5%, MCF10A rerep 1.1%, DT40 TDP1 no CPT -10.2% and SW480 rerep -35.0%.
For COCCNC(=O)C1CCCN(C(=O)c2ccc3ccccc3n2)CC1 (configuration not stated) the results were IL1B secr inh 13.0, DT40 TDP1 CPT -7.2% and DT40 TDP1 no CPT -2.8%.
c1ccc(COc2ncnc3c2ncn3CCCNCc2ccc3c(c2)OCO3)cc1 was read as IL1B secr inh -16.9, DT40 TDP1 CPT inconclusive, MCF10A rerep -11.8%, DT40 TDP1 no CPT inconclusive and SW480 rerep inconclusive.
`CCC1(c2ccc(Cl)cc2)NC(=O)N(CC(=O)NC2CCCC(C)C2C)C1=O` (configuration not stated) gave IL1B secr inh -52.8*, BCR signal inh inconclusive, DT40 TDP1 CPT 23.1µM*, MCF10A rerep 67.1%, DT40 TDP1 no CPT 25.9µM* and SW480 rerep 4.11µM*.
For CC(C)c1ccc(/C=C/C(=O)N2CCCCCC2)cc1 the results were IL1B secr inh 0.0, BCR signal inh inconclusive, DT40 TDP1 CPT -26.9%, MCF10A rerep 23.1µM*, DT40 TDP1 no CPT -4.3% and SW480 rerep -1.3%.
`COc1cc(C2C(C#N)=C(N)Oc3c2ccc2ccccc32)ccc1OCC(=O)Nc1ccc(C)cc1` (configuration not stated) gave IL1B secr inh -7.3, BCR signal inh 2.0%, DT40 TDP1 CPT inconclusive, MCF10A rerep inconclusive, DT40 TDP1 no CPT inconclusive and SW480 rerep 8.8%.
NC(=S)NNc1ccc(Cl)c(Cl)c1 was read as IL1B secr inh 0.0, BCR signal inh -2.6%, DT40 TDP1 CPT inconclusive, MCF10A rerep inconclusive, DT40 TDP1 no CPT inconclusive and SW480 rerep inconclusive.
